mcGAS lum = cyclic GMP-AMP synthase inhibitors, mouse, primary biochemical chemiluminescence. inhibition, % at 12.5 µM. hit rate 0.15% among 160,000. recombinant cGAS, Kinase-Glo ATP depletion luminescence
hcGAS inh = Primary biochemical luminescence assay for human cyclic GMP-AMP synthase inhibitors | recombinant h-cGAS, ATP depletion, Kinase-Glo luminescence | hit rate 0.081% among 290,000 | inhibition, % at 12.5 µM
NPYLR7 ag = agonists of mosquito NPYLR7 receptor, primary screen, cell-based, Aedes aegypti, calcium fluorescence, mosquito biting behavior; HEK293T NPYLR7/Galpha15, GCaMP6s calcium fluorescence; AID 1259423, 2018; hit rate 0.15% among 270,000; Aedes aegypti neuropeptide Y-like receptor 7 (NPYLR7); activation, % at 10 µM; in the data active means activation above about 40%
Numbers stand for hits; – = inactive; · = not tested or not shown. Sampled rows, rich in hits. Any-hit rate of the full collection: about 0.3%. Unless noted, no stated cut-off is given here; in the data, active means inhibition above about 40%; inactive means the rest.

SMILES	mcGAS lum	hcGAS inh	NPYLR7 ag
CCn1nc(-c2cccs2)nc2c(=O)n(C)c(=O)nc1-2	59	–	–
COc1ccc2c3c([nH]c2c1)C(C)=NCC3	–	–	–
O=C1NC(=O)C2=Cc3ccc(O)cc3OC2(O)N1 (stereo not drawn)	–	–	193
COc1ccc(C)cc1CCNCc1ccccc1OC(F)F	·	–	–
N#Cc1ccc(NC(=O)N2CCSCC2)cc1C(F)(F)F	·	–	–
Cc1cccc(N2C(=O)NC(=O)/C(=C/c3cn(C)c4ccccc34)C2=O)c1	–	–	53
O=C(O)c1ccccc1-c1c2cc(Br)c(=O)cc-2oc2[c]([Hg])c(O)c(Br)cc12	·	–	60
CCN(CC)S(=O)(=O)c1ccc(Cl)c(C(=O)Oc2cccc3cccnc23)c1	–	–	–
C=C[C@H]1CN2CC[C@H]1C[C@@H]2CNS(=O)(=O)CCC	–	–	–
Oc1c(Cl)c(Cl)c(Cl)c(Cl)c1Cl	·	70	–
O[C@]12CCNC[C@H]1CN(Cc1cc(C3CC3)on1)CC2	–	–	·
CC(=O)NS(=O)(=O)c1ccc(NC(=O)c2cccn(Cc3ccccc3C)c2=O)cc1	·	–	–
CNC(=O)Oc1c(Br)cc2sc(=O)oc2c1Br	98	–	–
N#Cc1c(O)c(Cl)c(Cl)c(C#N)c1Cl	55	–	–
COc1ccccc1CC(C)N(C)C(=O)NC1C2CCOC2C1(C)C (stereo not drawn)	·	–	–
Cc1ccccc1N1C(=O)/C(=C/c2ccco2)C(=O)NC1=S	86	41	–
Cc1ccc(N2C(=O)NC(=O)/C(=C/c3cn(C)c4ccccc34)C2=O)cc1	–	–	–
COC(=O)[C@]12CCC(C)(C)C[C@H]1[C@H]1C(=O)C=C3[C@@]4(C)C=C(C#N)C(=O)C(C)(C)[C@@H]4CC[C@@]3(C)[C@]1(C)CC2	52	–	–
COCCNC(=O)c1nn(Cc2ccc(S(=O)(=O)N3CCCc4ccccc43)cc2)c2ccccc12	–	–	–
Cc1cc(C(=O)N2CCN3CCN(C)C(=O)C3C2)c(=O)[nH]c1C (stereo not drawn)	·	–	–
O=C(Nc1ncc([N+](=O)[O-])s1)c1cccn(Cc2ccc(Cl)cc2)c1=O	·	–	–
C1CCC(N2CCN(C3CC4CCC3C4)CC2)C1 (stereo not drawn)	·	–	–
CC[C@@]1(O)C[C@H](O[C@H]2C[C@H](N(C)C)[C@H](O)[C@H](C)O2)c2c(cc3c(c2O)C(=O)c2c(O)ccc(O)c2C3=O)[C@H]1C(=O)OC	·	44	–
CC(=O)Nc1ccc(-c2ccc(=O)n3c2[C@@H]2C[C@@H](CN(C(=O)c4cnccn4)C2)C3)cc1	–	–	–
COC(=O)C(OS(=O)(=O)c1ccc(C)cc1)(c1ccccc1)c1ccccc1	·	–	–
SMILES	mcGAS lum	hcGAS inh	NPYLR7 ag
CC(=O)N1CN(C(C)=O)CN(C(C)=O)C1	·	–	–
O=c1c(O)c(-c2ccc(O)c(O)c2)oc2c(O)c(O)cc(O)c12	·	47	–
O=[N+]([O-])c1cc(C(F)(F)F)cc2c1no[n+]2[O-]	·	–	–
CN1N=C(c2ccccc2)NN(C)P1(=S)c1ccccc1 (stereo not drawn)	·	–	–
CC(C)(C)c1ccc(-c2cn(C[C@H]3CC4CCN3C[C@@H]4C(=O)NCc3ccc4c(c3)OCO4)nn2)cc1 (stereo partly drawn)	–	–	–
COCc1nc(-c2ccc(CN3CCN(C(=O)Cc4c[nH]c5ccccc45)CC3)cc2)no1	–	–	–
FC(F)(F)c1cccc(C(OCCN2CCN(Cc3ccco3)CC2)c2ccccc2)c1 (stereo not drawn)	–	–	–
ClCC1CO1 (stereo not drawn) (tested in a mixture with another compound)	–	–	–

Assay outcomes as filed in PubChem BioAssay.
